Our source for the outcome values is PubChem BioAssay (EPA / NIEHS).

Calls of active or inactive are those of the source. Rule for the calls: active = hit-call score of the fitted dose curve at least 0.9, where 1 is the maximum; inactive = score below 0.9.

Signal transducer and activator of transcription 3 (Homo sapiens), sequence (P40763 whole entry, looked up, the tested form may be a part): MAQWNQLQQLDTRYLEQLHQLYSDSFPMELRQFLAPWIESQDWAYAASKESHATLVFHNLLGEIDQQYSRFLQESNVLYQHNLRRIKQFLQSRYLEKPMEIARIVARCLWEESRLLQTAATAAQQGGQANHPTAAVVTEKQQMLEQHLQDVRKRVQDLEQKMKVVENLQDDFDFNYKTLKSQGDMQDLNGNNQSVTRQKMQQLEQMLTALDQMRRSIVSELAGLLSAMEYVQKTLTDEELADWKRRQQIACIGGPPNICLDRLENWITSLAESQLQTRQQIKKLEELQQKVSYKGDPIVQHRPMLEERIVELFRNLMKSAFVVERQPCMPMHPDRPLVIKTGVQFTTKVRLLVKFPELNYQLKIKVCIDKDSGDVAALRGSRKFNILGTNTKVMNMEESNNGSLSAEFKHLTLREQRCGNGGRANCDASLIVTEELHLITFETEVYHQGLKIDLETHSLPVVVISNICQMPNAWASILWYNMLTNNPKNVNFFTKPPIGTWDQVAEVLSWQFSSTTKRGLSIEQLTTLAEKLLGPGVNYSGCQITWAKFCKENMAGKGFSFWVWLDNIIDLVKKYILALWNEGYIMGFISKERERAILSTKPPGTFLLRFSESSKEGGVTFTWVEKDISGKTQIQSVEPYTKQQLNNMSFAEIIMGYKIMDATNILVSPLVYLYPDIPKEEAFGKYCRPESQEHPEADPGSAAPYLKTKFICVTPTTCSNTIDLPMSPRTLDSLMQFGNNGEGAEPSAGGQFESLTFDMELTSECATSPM

This assay has as its target Signal transducer and activator of transcription 3 (Homo sapiens) (UniProt P40763). The experiment in a line: ATG_STAT3_CIS: Attagene CIS-FACTORIAL HepG2 Assay for human Signal Transducer and Activator of Transcription 3 (STAT3) (AID 2282963). To be noted: HepG2, Attagene cis-factorial STAT3 reporter transcription; actives raise or lower the signal. The gist of the method: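 Readout: fluorescent reporter mRNA fragments resolved by capillary electrophoresis. Setup: HepG2 transfected with MRTUs reporting endogenous transcription-factor activity, dosed 24 h. Gain or loss of signal fitted bidirectionally against DMSO control.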
For `N#Cc1cc(Br)c(O)c(Br)c1`, the compound was classed as inactive.

Regarding `Cc1c(F)c(F)c(COC(=O)C2C(/C=C(\Cl)C(F)(F)F)C2(C)C)c(F)c1F` (configuration not stated), the result was inactive. In the case of `O=C(O)COc1nc(Cl)c(Cl)cc1Cl`, the call was inactive. With `COc1cnc(OC)n2nc(NS(=O)(=O)c3c(OCC(F)F)cccc3C(F)(F)F)nc12`, the compound was called inactive.

In the case of `O=C(O)c1nc(Cl)ccc1Cl`, the compound was classed as inactive. With `CCOC(=O)C(Cl)Cc1cc(-n2nc(C)n(C(F)F)c2=O)c(F)cc1Cl` (configuration not stated) the entry was “inactive”. In the case of `CNC(=O)ON=CC(C)(C)SC`, the call was inactive.

As for `CCNc1nc(Cl)nc(NCC)n1`, the outcome was inactive. Consider `N#CC(CCc1ccc(Cl)cc1)(Cn1cncn1)c1ccccc1` (configuration not stated), for which the compound was classed as inactive. Consider `CCOP(=S)(OCC)SCn1c(=O)oc2cc(Cl)ccc21`, for which the result was inactive. In the case of `CS/C(C)=N/OC(=O)N(C)SN(C)C(=O)O/N=C(\C)SC`, the call was inactive. As to `Fc1ccc(Oc2ccnc3cc(Cl)cc(Cl)c23)cc1`, the compound was classed as inactive.

As to `CCON=C(CC)C1=C(O)CC(c2c(C)cc(C)cc2C)CC1=O` (configuration not stated), the call was inactive.

With `Cc1ccc(-c2c(Cl)nc(C#N)n2S(=O)(=O)N(C)C)cc1`, the compound was called inactive. For `CC(Oc1ccc(Cl)cc1Cl)C(=O)O` (configuration not stated), the compound was classed as inactive.

On to `CCOc1cc(Oc2ccc(C(F)(F)F)cc2Cl)ccc1[N+](=O)[O-]`, for which the call was inactive. As for `CCNc1nc(Cl)nc(NC(C)C)n1`, the call was inactive. Regarding `COC(=O)C(C)Oc1ccc(Oc2ccc(Cl)cc2Cl)cc1` (configuration not stated), the compound was classed as inactive. Consider `Cc1cc(Cl)ccc1OCC(=O)O`, for which the compound was classed as inactive. In the case of `CN(C)C(=S)SSC(=S)N(C)C`, the call was inactive. With `C#CCOS(=O)OC1CCCCC1Oc1ccc(C(C)(C)C)cc1` (configuration not stated) the entry was “inactive”; with `CC(C)Oc1cc(-n2nc(C(C)(C)C)oc2=O)c(Cl)cc1Cl`, “inactive”.
